Each structure is given as a SMILES string. The panel holds about 83,000 compounds, 20% with a hit somewhere; the sample as a whole holds those more often.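 The test compound was applied at a single concentration to cells in 96-well plates for 48 hours, and percent growth was recorded.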 Values without a mark were called inactive. Active and inactive are the calls of the source. The calls were made as follows: active = growth percent below 10; inactive = the rest.

The first assay relates to HCT-116 colon. The experiment in a line: NCI-60 one-dose screen, 48 h (100 = growth as untreated, 0 = no growth, -100 = all killed). Conditions: 10 µM unless noted.
For `COc1ccc(CN2C(=O)/C(=C/c3nc(CO)cs3)SC2=S)cc1`, the growth is 75%. Take `O=C(Nc1cc(F)cc2cccnc12)c1cnc(N2CCOCC2)cn1`: the growth is 9.63% (active). Take `CC1OC(O[C@@H]2[C@H](O)C(CO)OC(O[C@H]3COC(O[C@H]4CC[C@]5(C)[C@H]6CC[C@]78OC[C@@]9(CCC(C)(C)C[C@H]97)[C@H](O)C[C@@]8(C)[C@]6(C)CC[C@H]5C4(C)C)[C@@H](OC4OC(CO)[C@@H](O)[C@@H](O)[C@@H]4O)[C@@H]3O)[C@H]2OC2OC[C@@H](O)[C@@H](O)[C@@H]2O)[C@@H](O)[C@@H](O)[C@H]1O` (stereo partly specified): the growth is -80.1% (active). As for `C#C[C@]1(O)CC[C@H]2[C@@H]3CC=C4c5sc(Nc6cccc(Cl)n6)nc5CC[C@]4(C)[C@H]3CC[C@@]21C`, the growth was 10.1%. Take `Cc1ccc(/C=C/CC(=O)Nc2ccc(C(=O)Nc3ccc(F)cc3N)nc2)cn1`: the growth is 17.7%. With `O=C1[C@@H]2Cc3c([nH]c4ccccc34)[C@H](c3c(Cl)cccc3Cl)N2C(=O)CN1C1CCN(Cc2ccccc2)CC1`, the growth is -32.8% (active).

For `C#CCOc1ccc(C(Nc2ccc(OC)cc2)c2nnnn2C2CCCCC2)cc1` (stereo unspecified), the growth was 88.7%. Take `COc1cc(C(=O)c2cc(C(C)=O)c3c4ccccc4ccn23)cc(OC)c1OC`: the growth is 42.2%. For the compound `Cc1[nH]nc2ccc(-c3nc4cnc(N5CCN(C)CC5)cn4c3Nc3ccc(F)cc3Br)cc12`, the growth is 11%. On the same count and under the same terms, the figure for `O=C(Nc1cccc(Cl)c1)Nc1nc2ccc(-c3cccc4ccccc34)cc2s1` is 27%; for `Cc1cc(C(=O)Nc2ccc(SC#N)cc2)c(C)o1` it is 96.1%; for `O=C(NNc1nc2cc(F)c(F)cc2n2cccc12)c1ncccn1` it is 31.2%. On the same count and under the same terms, the figure for `CN1CCN(c2ccc(NC(=O)Nc3ccc4c(ccn4-c4cccc(C(N)=O)n4)c3)cc2C(F)(F)F)CC1` is 12.3%; for `O=C(Nc1ccc(Cl)cc1)Nc1nc2ccc([N+](=O)[O-])cc2s1` it is -35.1% (active); for `NC(=O)c1c(NC(=O)c2cccc(OC(F)(F)F)c2)sc2c1CCC(=O)C2` it is 15.6%. With `O=C(/C=C1\C=CN(CCCCO)c2ccccc21)n1ccc2ccccc21`, the growth is 108%. Same read-out and setting: with `O=C1c2c(c3c4cccnc4[nH]c3c3ccc4ccccc4c23)C(=O)N1CCN1CCNCC1` the figure was 36.6%. Same read-out and setting: the figure for `O=C(Nc1ccccc1)Nc1nc2ccc([N+](=O)[O-])cc2s1` is 4.52% (active). In the case of `Cc1cc(Cl)cc(NS(=O)(=O)c2ccc(-c3cnc(C4CC4)o3)cc2)c1`, the growth was 18.4%.

With `CCOC(=O)C1=C(C)Nc2nc3ccccc3n2C1c1cccc(Br)c1` (stereo unspecified), the growth was 81.4%. Still for that read-out and setting: with `CCOC(=O)c1nn(-c2ccc(C)cc2)c(=O)c2c(N)c(C#N)c(-c3ccc(OC)cc3)cc12` the figure was 99.4%; with `Cc1ccc(NC(=O)c2cccc(CN3CCN(C)CC3)c2)cc1Oc1ccc(-c2[nH]nc3ncnc(N)c23)cc1`, 57.4%; with `O=C1c2c(c3c4cc(Br)ccc4[nH]c3c3ccc4ccccc4c23)C(=O)N1CCN1CCCCC1`, -61.8% (active). The same measure, in the same setting: with `CC(C)(C)OC(=O)N1CCN(S(=O)(=O)/N=C2\NC(=O)NC2=C(Cl)Cl)CC1` the figure was 98%.

For the next assay, the system named is HCC-2998 colon. Described as above. The conditions noted are these: 10 µM unless noted.
Consider `CCN1C(=O)N(CC)C2SC(N/N=C/c3cccs3)=NC21` (stereo unspecified), for which the growth was 15.4%.

`O=C1NC(=O)/C(=C/c2ccc(OCc3cc4ccccc4nc3Cl)cc2)S1`: the growth was 105%. Take `O=C(NNc1nc2cc(F)c(F)cc2n2cccc12)c1ccncn1`: the growth is 53.3%. Still for that read-out and setting: with `C#C[C@]1(O)CC[C@H]2[C@@H]3CC=C4c5sc(Nc6nc(C)cc(OC)n6)nc5CC[C@]4(C)[C@H]3CC[C@@]21C` the figure was 80.9%.

Take `CCNC(=O)Oc1ccc(/C(=C(/C)c2ccc(Cl)cc2)c2ccc(OCCN3CCCC3)cc2)cc1`: the growth is 77.4%. Take `O=C(NNc1nc2cc(F)c(F)cc2n2cccc12)c1cccnn1`: the growth is 49.2%. For `O=C(O)CNS(=O)(=O)c1ccc(Oc2ccc(S(=O)(=O)NCC(=O)O)cc2)cc1`, the growth is 105%. Turning to `Cc1cc(NS(=O)(=O)c2ccc(-c3cnc(C4CC4)o3)cc2)ccc1I`, the growth was 63.8%. Same read-out and setting: with `COc1ccc(C(=O)c2c(N)c(C#N)cn2-c2cccc(OC)c2)cc1` the figure was 56.1%; with `COc1ccc(CCN2C(=O)CSC2=S)cc1OC`, 111%; with `Cc1ccc(/C=C/CC(=O)Nc2ccc(C(=O)Nc3ccc(F)cc3N)cc2)cn1`, 64.6%. Still for that read-out and setting: with `O=C(NNc1nc2cc(F)cc(F)c2n2cccc12)c1ccncn1` the figure was 57.5%; with `C[C@H]1[C@H](C)CC[C@]2(COC(=O)c3cccnc3)CC[C@]3(C)C(=CC[C@@H]4[C@@]5(C)CCCNC(C)(C)[C@@H]5CC[C@]43C)[C@H]12`, 49.6%; with `Fc1ccccc1/C=C(/C1=NCCN1)n1cnc2ccccc21`, 102%. Still for that read-out and setting: with `COc1ccc(CN2C(=O)/C(=C/c3nc(CO)cs3)SC2=S)cc1` the figure was 109%; with `O=C(Nc1cc(F)cc2cccnc12)c1cnc(N2CCOCC2)cn1`, 107%.

As to `C#C[C@]1(O)CC[C@H]2[C@@H]3CC=C4c5sc(Nc6cccc(Cl)n6)nc5CC[C@]4(C)[C@H]3CC[C@@]21C`, the growth is 24.2%. The same measure, in the same setting: the figure for `Cc1ccc(/C=C/CC(=O)Nc2ccc(C(=O)Nc3ccc(F)cc3N)nc2)cn1` is 31.4%; for `O=C1[C@@H]2Cc3c([nH]c4ccccc34)[C@H](c3c(Cl)cccc3Cl)N2C(=O)CN1C1CCN(Cc2ccccc2)CC1` it is 10.6%. As for `C#CCOc1ccc(C(Nc2ccc(OC)cc2)c2nnnn2C2CCCCC2)cc1` (stereo unspecified), the growth was 101%.

`COc1cc(C(=O)c2cc(C(C)=O)c3c4ccccc4ccn23)cc(OC)c1OC`: the growth was 62.9%.

On to `Cc1[nH]nc2ccc(-c3nc4cnc(N5CCN(C)CC5)cn4c3Nc3ccc(F)cc3Br)cc12`, for which the growth is 69.8%. The same measure, in the same setting: with `O=C(Nc1cccc(Cl)c1)Nc1nc2ccc(-c3cccc4ccccc34)cc2s1` the figure was 57.3%; with `Cc1cc(C(=O)Nc2ccc(SC#N)cc2)c(C)o1`, 107%.

`O=C(NNc1nc2cc(F)c(F)cc2n2cccc12)c1ncccn1`: the growth was 62.4%. Turning to `CN1CCN(c2ccc(NC(=O)Nc3ccc4c(ccn4-c4cccc(C(N)=O)n4)c3)cc2C(F)(F)F)CC1`, the growth is 63.4%. Turning to `O=C(Nc1ccc(Cl)cc1)Nc1nc2ccc([N+](=O)[O-])cc2s1`, the growth is -27.6% (active). Still for that read-out and setting: with `NC(=O)c1c(NC(=O)c2cccc(OC(F)(F)F)c2)sc2c1CCC(=O)C2` the figure was 104%; with `O=C(/C=C1\C=CN(CCCCO)c2ccccc21)n1ccc2ccccc21`, 112%. Still for that read-out and setting: with `O=C1c2c(c3c4cccnc4[nH]c3c3ccc4ccccc4c23)C(=O)N1CCN1CCNCC1` the figure was 81.8%; with `O=C(Nc1ccccc1)Nc1nc2ccc([N+](=O)[O-])cc2s1`, 10.8%; with `Cc1cc(Cl)cc(NS(=O)(=O)c2ccc(-c3cnc(C4CC4)o3)cc2)c1`, 19.8%. Take `CCOC(=O)C1=C(C)Nc2nc3ccccc3n2C1c1cccc(Br)c1` (stereo unspecified): the growth is 93.1%.

As for `CCOC(=O)c1nn(-c2ccc(C)cc2)c(=O)c2c(N)c(C#N)c(-c3ccc(OC)cc3)cc12`, the growth is 110%.

Take `Cc1ccc(NC(=O)c2cccc(CN3CCN(C)CC3)c2)cc1Oc1ccc(-c2[nH]nc3ncnc(N)c23)cc1`: the growth is 99.4%. In the case of `O=C1c2c(c3c4cc(Br)ccc4[nH]c3c3ccc4ccccc4c23)C(=O)N1CCN1CCCCC1`, the growth was 2.69% (active). On the same count and under the same terms, the figure for `CC(C)(C)OC(=O)N1CCN(S(=O)(=O)/N=C2\NC(=O)NC2=C(Cl)Cl)CC1` is 75%.

The record behind these values is PubChem BioAssay (NCI).
